From PubChem BioAssay (NCATS)
Records with an inconclusive call do not appear. A call without a number means that no potency is given here. Unmarked numbers belong to inactive results. Active and inactive are the calls of the source. The call rests on the fitted dose curve; in most records, active means well fitted inhibition curve with a large enough effect; inconclusive means small, poorly fitted or top-dose-only effect; inactive means flat fitted curve, though single readings scatter. Where a SMILES comes first, the peptide text is derived from it. [ ]: non-standard residue; d: D form. dPhe(4-Cl) = N[C@H](Cc1ccc(Cl)cc1)C(=O)O; d2Nal = N[C@H](Cc1ccc2ccccc2c1)C(=O)O; dCit = NC(=O)NCCC[C@@H](N)C(=O)O; d3Pal = N[C@H](Cc1cccnc1)C(=O)O

Experiment: P-glycoprotein substrates identified in KB-8-5-11 adenocarcinoma cell line, qHTS therapeutic library screen (AID 1346987); further: nearly all actives have a fitted effect of over 65% in size
Details: KB-8-5-11 (P-gp overexpressing) viability, CellTiter-Glo, 72 h; series mostly up to 44.5 µM
In short: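 Steps: plate 500 KB-8-5-11 cells/well in DMEM + 10% FCS (colchicine removed); pin compounds in dose-response; incubate 72 h, 37 degree C, 5% CO2; add CellTiter-Glo, 5 min; read luminescence.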
Potency means the concentration at half of the fitted maximal effect.

| SMILES | Potency | activity change, negative = cytotoxicity | outcome |
| --- | --- | --- | --- |
| CC1CCN(C(=O)CC#N)CC1N(C)c1ncnc2[nH]ccc12 (configuration not stated) | inactive |  |  |
| C/C=C(\C)C(=O)O[C@H]1[C@@H](O[C@]2(COC(=O)CC(C)C)O[C@H](COC(=O)C(C)CC)[C@@H](OC(C)=O)[C@@H]2O)O[C@H](COC(C)=O)[C@@H](O)[C@@H]1O (some centres not stated) | inactive |  |  |
| COc1ccc(/C=C/C(=O)O[C@H]2[C@H](O[C@H]3[C@@H]4C=CO[C@@H](O[C@@H]5O[C@H](CO)[C@@H](O)[C@H](O)[C@H]5O)[C@@H]4[C@@]4(CO)O[C@@H]34)O[C@@H](C)[C@H](O)[C@H]2OC(C)=O)cc1 | inactive |  |  |
| CC[C@H](C)[C@H](NC(=O)[C@H]([C@@H](C)CC)N(C)C(C)=O)C(=O)N[C@H](C(=O)N[C@@H](CC(C)C)C(=O)[C@@]1(C)CO1)[C@@H](C)O | 2590 nM (active) |  |  |
| CC(C)=CCC[C@](C)(O)[C@H]1CC[C@]2(C)[C@@H]1[C@H](O)CC1[C@@]3(C)CC[C@H](O)C(C)(C)[C@@H]3[C@@H](O[C@@H]3O[C@H](CO)[C@@H](O)[C@H](O)[C@H]3O[C@@H]3O[C@H](CO)[C@@H](O)[C@H](O)[C@H]3O)C[C@]12C (some centres not stated) | inactive |  |  |
| CC(=O)O[C@@H]1[C@H](O)[C@@H](O[C@@H]2O[C@@H](C)[C@H](O[C@@H]3OC[C@@H](O)[C@H](O[C@@H]4OC[C@@H](O)[C@H](O)[C@H]4O)[C@H]3O)[C@@H](O[C@@H]3O[C@H](CO)[C@@H](O)[C@H](O)[C@H]3O)[C@H]2O)[C@H](OC(=O)[C@]23CCC(C)(C)C[C@H]2C2=CCC4[C@@]5(C)CC[C@H](O[C@@H]6O[C@H](C(=O)O)[C@@H](O)[C@H](O[C@@H]7OC[C@@H](O)[C@H](O)[C@H]7O)[C@H]6O[C@@H]6O[C@H](CO)[C@H](O)[C@H](O)[C@H]6O)[C@@](C)(C=O)C5CC[C@@]4(C)[C@]2(C)CC3)O[C@@H]1C (some centres not stated) |  | 9.26% [at 5.11 µM] |  |
| CC(Cc1cc2c(c(C(N)=O)c1)N(CCCO)CC2)NCCOc1ccccc1OCC(F)(F)F (configuration not stated) | inactive |  |  |
| C[C@@H]1O[C@@H](O[C@H]2[C@H](O)[C@@H](C(=O)O)O[C@@H](O[C@H]3CC[C@@]4(C)C(CC[C@]5(C)C4CC=C4C6CC(C)(C)CC[C@]6(C(=O)O)CC[C@]45C)C3(C)C)[C@@H]2O[C@@H]2OC[C@@H](O)[C@H](O)[C@H]2O)[C@H](O)[C@H](O)[C@H]1O (some centres not stated) |  |  | inactive [at 9.29 µM] |
| C[C@@H]1C[C@@H]([C@@H](O)C(C)(C)O)O[C@H]2C[C@@]3(C)C(=C12)C[C@H](O)[C@H]1[C@@]2(C)CCC(=O)C(C)(C)C2CC[C@@]13C (some centres not stated) | inactive |  |  |
| OC/C=C/c1ccc(O[C@@H]2O[C@H](CO)[C@@H](O)[C@H](O)[C@H]2O)cc1 | inactive |  |  |
| CC(=O)N[C@H](Cc1ccc2ccccc2c1)C(=O)N[C@H](Cc1ccc(Cl)cc1)C(=O)N[C@H](Cc1cccnc1)C(=O)N[C@@H](CO)C(=O)N[C@@H](Cc1ccc(O)cc1)C(=O)N[C@H](CCCNC(N)=O)C(=O)N[C@@H](CC(C)C)C(=O)N[C@@H](CCCN=C(N)N)C(=O)N1CCC[C@H]1C(=O)N[C@H](C)C(N)=O (Ac-[d2Nal][dPhe(4-Cl)][d3Pal]SY[dCit]LRP[dA]-NH2) | inactive |  |  |
| CC1(C)CCC2(C(=O)OC3OC(CO)C(O)C(O)C3O)CCC3(C)C(=CCC4C5(C)CCC(O)C(C)(C(=O)O)C5CCC43C)C2C1O (configuration not stated) | inactive |  |  |
